AmpC detergent = inhibitors of E. coli AmpC beta-lactamase with detergent; hit rate 0.041% among 370,000; P00811; AmpC hydrolysis of nitrocefin, absorbance 480 nm, 0.01% Triton; AID 485294; Potency, µM (top dose mostly 114 µM), hits mostly inhibitors; further: nearly all actives have a fitted effect of over 25% in size
Target sequence (P00811 whole entry, looked up): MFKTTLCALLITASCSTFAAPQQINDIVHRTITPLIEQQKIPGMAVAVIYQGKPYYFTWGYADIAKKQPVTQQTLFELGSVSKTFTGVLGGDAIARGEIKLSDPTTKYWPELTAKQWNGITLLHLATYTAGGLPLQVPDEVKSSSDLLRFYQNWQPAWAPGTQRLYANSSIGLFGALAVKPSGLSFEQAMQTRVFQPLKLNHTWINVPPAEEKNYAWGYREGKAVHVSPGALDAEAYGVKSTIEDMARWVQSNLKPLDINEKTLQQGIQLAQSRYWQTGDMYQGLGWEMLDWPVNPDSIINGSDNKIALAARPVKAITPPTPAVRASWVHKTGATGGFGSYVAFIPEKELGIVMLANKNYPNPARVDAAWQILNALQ
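20 mM phosphate pH 7.0 + 0.01% (detergent screen) or 0.0001% Triton X-100; 5.3 nM AmpC reagent; cpd preinc 15 min RT; nitrocefin (800 uM stock) to start; A480 q20 s × 4 min; Activity was normalised to no-enzyme and no-compound control wells.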
AMA1 RON2 block = inhibitors of Plasmodium falciparum AMA1-RON2 interaction; AlphaScreen AMA1-biotinylated RON2 peptide binding; Potency, µM (series often up to 58.2 µM), most hits filed as inhibitors; hit rate 0.2% among 360,000; AID 720542; further: nearly all actives have a fitted effect of over 45% in size
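AMA1 (3D7) with his tag at 25 nM final met compounds first, then biotinylated RON2 peptide at 25 nM; detection used donor plus acceptor beads, 10 µg/mL apiece, read by AlphaScreen after 30 min at room temperature.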
Pf growth 48h = inhibits P. falciparum growth in the first generation, 48 h. AID 504832. hit rate 5.9% among 310,000. P. falciparum luciferase growth in erythrocytes, 48 h. Potency, µM (highest dose often 28.7 µM), hits mostly inhibitors
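First compound was added to culture medium, then infected red cells at 0.1% parasitemia and 2% hematocrit (final). After incubation at 37 C under 5% CO2, luciferase detection reagent was dispensed and light output recorded.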
HCV inhibitor = blocks hepatitis C virus; Potency, µM (top dose mostly 41.8 µM), most hits filed as inhibitors; Huh7.5.1 HCVcc-Cre infection, luciferase reporter, 44 h; hit rate 3.4% among 340,000; AID 651820
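HCVcc-Cre virus at an moi near 0.5 was added right after compound to cells cultured 4 h from seeding (1,000 cells/well). Luciferase activity was determined 44 h later, 15 min after substrate addition at RT.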
Pf growth 96h = inhibits malaria parasite growth, 96 h. P. falciparum luciferase reporter growth, 96 h. hit rate 6.9% among 320,000. AID 504834. Potency, µM (highest dose often 28.7 µM), usual class: inhibitors
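Infected RBCs, 2% Hct / 0.05% parasitemia final; luciferase-reporter P. falciparum; cpd 96 h, 37 C, 5% CO2; luciferase detection reagent; luminescence.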
AmpC inh no detg = blocks E. coli AmpC beta-lactamase in detergent-free assay; Potency, µM (top dose mostly 57.1 µM), usual class: inhibitors; hit rate 0.52% among 330,000; AmpC nitrocefin hydrolysis, absorbance 480 nm, 0.0001% Triton; AID 485341; P00811; further: nearly all actives have a fitted effect of over 20% in size
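20 mM phosphate pH 7.0 + 0.01% (detergent screen) or 0.0001% Triton X-100; 5.3 nM AmpC reagent; cpd preinc 15 min RT; nitrocefin (800 uM stock) to start; A480 q20 s × 4 min; Activity was normalised to no-enzyme and no-compound control wells.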
Numbers stand for hits. An excerpt weighted towards active compounds, which were near 11% of everything screened. The call rests on the fitted dose curve; in most records, active means well fitted curve in the direction sought with a large enough effect; inconclusive means small, poorly fitted or top-dose-only effect, or another doubt; inactive means no such curve, though single readings can be large; an effect the other way counts as inactive or inconclusive.

What do the screens show for `Cc1ccc(C2c3c(-c4cc(C)ccc4O)n[nH]c3C(=O)N2Cc2ccco2)cc1` (stereo unspecified)?
AmpC detergent: inactive

How did COc1cc2c(-c3ccc4cc[nH]c4c3)c(-c3ccc(C#N)cc3)oc(=O)c2cc1OC do in these assays?
AmpC detergent: inactive; AMA1 RON2 block: inactive; Pf growth 48h: 9.28µM; HCV inhibitor: 11.2µM; Pf growth 96h: inconclusive; AmpC inh no detg: inactive

What do the screens show for `O=C(COc1ccccc1)N/N=C/c1ccc([N+](=O)[O-])o1`?
AmpC detergent: inactive; AMA1 RON2 block: inactive; Pf growth 48h: 8.3µM; HCV inhibitor: inactive; Pf growth 96h: 10µM; AmpC inh no detg: inactive

How did COc1cccc(C2Nc3ccccc3C(=O)N2Cc2ccccc2)c1 (stereo unspecified) do in these assays?
AMA1 RON2 block: inactive; HCV inhibitor: inactive

How did COc1ccc(CCNC(=O)c2ccccc2NC(=O)CN2CCN(c3ccccc3O)CC2)cc1 do in these assays?
AmpC detergent: inactive; AMA1 RON2 block: inactive; Pf growth 48h: 10.4µM; HCV inhibitor: inconclusive; Pf growth 96h: 7.38µM; AmpC inh no detg: inactive

How did CC1(C)CC(=O)c2c(oc3c(Cl)cc(NS(=O)(=O)c4ccc(Cl)cc4)cc23)C1 do in these assays?
AmpC detergent: inactive

How did Cc1c(NC(=O)c2cc(=O)c3cc(Cl)ccc3o2)c(=O)n(-c2ccccc2)n1C do in these assays?
AmpC detergent: inactive

What do the screens show for `CCN(CC)c1ccc(/C=C(\C#N)C(=O)NCc2ccccc2)cc1`?
AmpC detergent: inactive; AMA1 RON2 block: inactive; Pf growth 48h: inconclusive; HCV inhibitor: 25.1µM; Pf growth 96h: inactive; AmpC inh no detg: inactive

What do the screens show for `COc1ccccc1C(=O)N/C(=N/c1nc(C)cc(C)n1)Nc1ccccc1`?
AmpC detergent: inactive; AMA1 RON2 block: inactive; Pf growth 48h: inactive; HCV inhibitor: 8.9µM; Pf growth 96h: inactive; AmpC inh no detg: inactive

How did Cc1c(CN2CCCC(C(=O)Nc3cccc(-n4cccn4)c3)C2)cnn1C (stereo unspecified) do in these assays?
AmpC detergent: inactive; AMA1 RON2 block: inactive; Pf growth 48h: inactive; HCV inhibitor: inconclusive; Pf growth 96h: 13µM; AmpC inh no detg: inactive

What do the screens show for `COc1ccc(N(C)C(=O)c2cc(S(=O)(=O)N3CCc4ccccc43)cn2C)c(OC)c1`?
AmpC detergent: inactive

Results for COCCn1nnnc1CN1CCC(O)(c2cccc(C(F)(F)F)c2)CC1 ?
AmpC detergent: inactive; AMA1 RON2 block: inactive; Pf growth 48h: inactive; HCV inhibitor: inactive; Pf growth 96h: inactive; AmpC inh no detg: inactive

What do the screens show for `C=C1C(=O)[C@@]23[C@H](O)C[C@@H]4C(C)(C)CC[C@H](O)[C@]4(C)[C@@H]2C[C@H](O)[C@@H]1[C@H]3O`?
AmpC detergent: inconclusive; AMA1 RON2 block: inactive; Pf growth 48h: 9.3µM; HCV inhibitor: inactive; Pf growth 96h: 4.1µM; AmpC inh no detg: inactive

Results for CN1C(=O)/C(=C\c2cc(N=Nc3ccccc3)ccc2O)SC1=S ?
AmpC detergent: inactive; AMA1 RON2 block: inactive; Pf growth 48h: inconclusive; HCV inhibitor: inactive; Pf growth 96h: inconclusive; AmpC inh no detg: inactive

Results for CC(C)N1C(=O)S/C(=C/c2ccc3c(c2)n(C)c(=O)n3C)C1=O ?
AmpC detergent: inactive; AMA1 RON2 block: inactive; Pf growth 48h: inactive; HCV inhibitor: inconclusive; Pf growth 96h: inconclusive; AmpC inh no detg: inactive

How did CCOC(=O)c1c(C)[nH]c(C(=O)OCC(=O)N(C)C2CCS(=O)(=O)C2)c1C (stereo unspecified) do in these assays?
AmpC detergent: inactive; AMA1 RON2 block: inactive; Pf growth 48h: inactive; HCV inhibitor: inactive; AmpC inh no detg: inactive

How did Cc1cc2nc(C)n(CCCNC(=O)Nc3ccc(F)cc3)c2cc1C do in these assays?
AmpC detergent: inactive; AMA1 RON2 block: inactive; Pf growth 48h: 12µM; HCV inhibitor: inactive; AmpC inh no detg: inactive

How did COc1ccc(N2CCN(C(c3cccc(OC)c3OC)c3nnnn3C3CCCC3)CC2)cc1 (stereo unspecified) do in these assays?
AmpC detergent: inactive; AMA1 RON2 block: inconclusive; Pf growth 48h: inconclusive; HCV inhibitor: inconclusive; Pf growth 96h: inactive; AmpC inh no detg: inactive

How did COc1ccc(Cl)cc1NC(=O)C1CCN(S(=O)(=O)c2ccc3c(c2)CC(C)N3C(C)=O)CC1 (stereo unspecified) do in these assays?
AmpC detergent: inactive

What do the screens show for `O=C(CCCc1c[nH]c2ccccc12)N1CCN(S(=O)(=O)c2cccs2)CC1`?
AmpC detergent: inactive; AMA1 RON2 block: inactive; Pf growth 48h: inconclusive; HCV inhibitor: 13µM; Pf growth 96h: inconclusive; AmpC inh no detg: inactive

How did O=C(CCN1C(=O)c2ccccc2C1=O)NCc1ccccc1 do in these assays?
AmpC detergent: inactive; AMA1 RON2 block: inactive; Pf growth 48h: inactive; HCV inhibitor: inactive; Pf growth 96h: inactive; AmpC inh no detg: inactive

Results for Cc1ccc(-c2nnc(Nc3ccc(O)cc3)c3ccccc23)cc1S(=O)(=O)N1CCN(C)CC1 ?
AmpC detergent: inactive

How did CC(=O)Nc1ccc(N2CCCC(C)C2)c([N+](=O)[O-])c1 (stereo unspecified) do in these assays?
AmpC detergent: inactive; AMA1 RON2 block: inactive; Pf growth 48h: inactive; HCV inhibitor: 3.16µM; Pf growth 96h: inactive; AmpC inh no detg: inactive

Results for COc1cccc(C2CC(c3ccc(Br)cc3)=NN2C(=O)c2ccncc2)c1OC (stereo unspecified) ?
AmpC detergent: inactive; AMA1 RON2 block: inactive; Pf growth 48h: 12µM; HCV inhibitor: inconclusive; Pf growth 96h: inconclusive; AmpC inh no detg: inactive

Results for CN(C)S(=O)(=O)c1cccc(-n2sc3ccccc3c2=O)c1 ?
AmpC detergent: inactive; AMA1 RON2 block: inactive; Pf growth 48h: inconclusive; HCV inhibitor: inactive; Pf growth 96h: inconclusive; AmpC inh no detg: 35µM

Results for CCN1CCN(c2ccc(S(=O)(=O)N3CCOCC3)cc2NC(=O)/C=C/c2ccc([N+](=O)[O-])cc2)CC1 ?
AmpC detergent: inactive; AMA1 RON2 block: inactive; Pf growth 48h: 2.6µM; HCV inhibitor: 25µM; Pf growth 96h: 3.7µM; AmpC inh no detg: inactive

What do the screens show for `CC1=Nc2ccccc2N=C(NC(=O)CSC(=S)N2CCCCC2)C1c1ccccc1` (stereo unspecified)?
AmpC detergent: inactive; AMA1 RON2 block: inactive; Pf growth 48h: 13.1µM; HCV inhibitor: inconclusive; Pf growth 96h: inconclusive; AmpC inh no detg: inactive

Results for COc1ccc(-c2nc(CCl)cs2)cc1OC ?
AmpC detergent: inactive; AMA1 RON2 block: inactive; Pf growth 48h: inactive; HCV inhibitor: 11µM; Pf growth 96h: inconclusive; AmpC inh no detg: inactive

How did COc1ccc(OC)c(-c2csc(N(Cc3ccco3)C(=O)c3ccco3)n2)c1 do in these assays?
AmpC detergent: inactive; AMA1 RON2 block: inactive; Pf growth 48h: inconclusive; HCV inhibitor: inconclusive; Pf growth 96h: inconclusive; AmpC inh no detg: inactive

What do the screens show for `O=C(C1=C[C@@H](c2coc3ccccc3c2=O)C[C@@H](OCCCCO)O1)N1CCN(Cc2ccccc2)CC1`?
AmpC detergent: inactive; AMA1 RON2 block: inactive; Pf growth 48h: inconclusive; HCV inhibitor: inactive; Pf growth 96h: inconclusive; AmpC inh no detg: inactive

How did COc1cc2nc(/C=C/c3cc(OC)c(OC)c(OC)c3)sc2cc1SC do in these assays?
AmpC detergent: inactive; AMA1 RON2 block: inactive; Pf growth 48h: 2.6µM; HCV inhibitor: 10µM; Pf growth 96h: inactive; AmpC inh no detg: inactive

What do the screens show for `Cn1c(Cl)nc2ccccc21`?
AmpC detergent: inactive; AMA1 RON2 block: inactive; Pf growth 48h: inactive; HCV inhibitor: inactive; Pf growth 96h: inactive; AmpC inh no detg: inactive
